# In ChEMBL document CHEMBL4513149, “CO-ADD screening of MMV (CH) - MMV compounds” (2021):
# Potency and affinity values are given separately.
# Assays:
# [1] = system: Klebsiella pneumoniae; details: Concentration 20 uM; ASSAY_TEST Inhibition of Bacterial Growth; detection method Absorption (OD600); MEDIA CAMHB; plate type 384well; NBS; CORNING #3640; time 18 hr
# [2] = system: Candida albicans; details: 20 µM
# [3] = system: Cryptococcus neoformans; details: Concentration 20 uM; ASSAY_TEST Inhibition of Fungal Growth; detection method Resazurin; Absorption (OD600-OD570); plate type 384well; NBS; CORNING #3640
SMILES,Inhibition [1] [%],Inhibition [2] [%],Inhibition [3] [%]
OCc1ccc(-c2cncc(Nc3cccc(Cl)c3)c2)cc1,12.75,4.13,-14.16
CCOc1ccc2cc(-c3nn(C(C)(C)C)c(N)c3C(N)=O)cnc2c1.Cl,13.27,2.56,-7.03
O=C(Nc1cccc(-c2ccc(NCCCN3CCCC3)nc2)c1)c1ccccc1,8.2,3.22,16.14
O=C(NCCN1CCCC1)c1cc(NCCCCN2CCC(F)(F)CC2)nc2ccc(Cl)cc12,15.7,2.73,24.05
Cl.Cl.Cl.NS(=O)(=O)c1cncc(-c2ccc3nccc(-c4cn[nH]c4)c3n2)c1,-1.63,3.16,-2.89
COc1cncc(-c2cncc(N3CCN(c4ccncc4)CC3)n2)c1,19.7,3.12,4.32
Cc1noc(C)c1COc1cccc(C(=O)N=c2[nH]cccc2C)c1,14.67,1.92,-9.25
Cc1cc(Nc2ccncc2)n2nc(C)c(-c3ccccc3Cl)c2n1,15.32,1.91,-9.03
CNC(=O)C1Cc2ccccc2N1C(=O)Cc1ccc(F)cc1 (stereo unspecified),8.26,3.31,-12.98
CNc1cc(C)nc(C2CN(C(=O)c3n[nH]c4ccccc34)CCO2)c1 (stereo unspecified),20.78,2.95,-9.16
CC(C)(C)n1nc(Cc2cccc3ccccc23)c2c(N)ncnc21,2.54,3.16,-9.17
CC(C)(C)c1ccc(N[C@@H]2CCCC[C@H]2NC(=O)c2ccco2)cc1,-12.61,5.24,-2.08
Cc1ccc(S(=O)(=O)Nc2ccc(CN3CCN(C(=O)c4cccc(C#N)c4)CC3)cc2)cc1,10.93,-0.01,-7.61
O=C(Nc1cccc(Cl)c1)c1cnc(N2CCN(c3ccncc3)CC2)c(Cl)c1,13.15,2.09,-9.48
CCCCS(=O)(=O)Nc1ccc2cnn(C)c2c1,10.18,2.57,-4.93
O=C(c1ccc(F)cc1)N(CCNc1ccccc1)c1ccccc1,12.15,5.49,-9.35

SMILES,Inhibition [1] [%],Inhibition [2] [%],Inhibition [3] [%]
O=C(NCCc1ccccc1)c1cc(-c2cccnc2)cnc1NCC1CC1,-2.11,6.13,-7.61
c1coc(CNc2nc(N3CCCCC3)nc3ccccc23)c1,7.9,4.06,-16.26
O=C(Nc1nnc(S)s1)c1cc(Br)ccc1Cl,6.18,4.73,-3.6
CCNC(=O)C(C)Nc1nc(-c2cccnc2)nc2sc(C)c(C)c12 (stereo unspecified),-9.71,5.77,-4.41
NC(=O)c1cc(Br)ccc1OCCOc1ccccc1,10.17,10.7,-9.83
CN(C)CCNC(=O)N1CCCN(c2ncnc3cc(-c4ccccc4)sc23)CC1,15.92,2.85,-8.19
O=C(NC1CC1)c1ccc(N2CCOc3ccc(Cl)cc32)s1,15.81,6.64,31.76
O=C(NCc1nnc2n1CCCCC2)c1ccc(-c2ccc(F)cc2)o1,6.05,3.81,6.1
CCN(CC)S(=O)(=O)c1ccc(Cl)c(C(=O)Nc2ccc3nc(C)sc3c2)c1,4.43,3.67,-11.27
COc1ccc(-c2nnc3ccc(-c4cccc(C(C)C)c4)cn23)cc1OC,-10.87,15,-9.03
CN(C(=O)c1cc2c(-c3cncnc3)cccc2[nH]1)c1ccccc1,10.84,6.97,-9.57
CCCn1nnc(NC(=O)COc2ccc(C3CCCCC3)cc2)n1,4.73,21.8,-8.36
CCN(CC)C(=O)N1CCN(C)CC1 [DIETHYLCARBAMAZINE],16.19,2.79,-5.92
CN1CCN(c2nccc3nc(-c4ccc(F)c(F)c4)[nH]c23)CC1,17.85,1.66,-6.31
C[C@]1(O)C[C@@H](c2nc(-c3ccc4ccc(-c5ccccc5)nc4c3)c3c(N)nccn32)C1 [LINSITINIB],12.51,8.51,-8.41
CCC(C)NC(=O)c1ccc(NC(=O)C2(c3ccccc3)CCCC2)cc1 (stereo unspecified),1.96,3.52,9.11
